The list is not random: actives were taken first. Their share in the collection is about 2.6%.
TROY signal inh: blocks TROY-dependent signaling in reporter cells. Q293 LMP1-TROYcd NF-kB luciferase reporter, 4 h. AID 1347056. inhibition, % at 10 µM. 360,000 tested, 0.98% active;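 active = compounds whose plate-normalised and pattern-corrected inhibition of the luciferase reporter signal at the single screening dose is 50% or more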
TWEAK Fn14 block: inhibitors of TWEAK-Fn14 interaction signaling; 360,000 tested, 2% active; inhibition, % at 10 µM; TWEAK-stimulated Fn14 reporter cells, luciferase luminescence, 8 h; in the data active = inhibition above about 50%
LGR2 antag: Drosophila LGR2 receptor signaling inhibition; 380,000 tested, 0.35% active; HEK293 LGR2, CRE-luciferase, bursicon-stimulated, 4 h; inhibition, % at 9.99 µM;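 active = drop in luminescence signal, shown as inhibition above about 50% in the replicate tests, limit read from the data, passing the limit was not always enough; inconclusive = probably only some replicates passing the limit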;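 note: agonist challenge used bursicon conditioned medium at about half maximal strength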
EWS-Fli block: blocks EWS/Fli oncoprotein-driven transcription; A673 NR0B1-luciferase reporter, viability-normalised; inhibition, % at 12.6 µM; 350,000 tested, 0.67% active;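 active = mean inhibition of at least 50% after viability correction, with every replicate also passing that limit; inconclusive = mean reaches 50% but only one of two replicates passes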;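 note: firefly luciferase signal divided by Alamar Blue viability fluorescence both relative to DMSO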
LMP1 NFkB inh: inhibitors of Epstein-Barr LMP1-induced NF-kappaB reporter; LMP1-induced NF-kappaB luciferase reporter cells, luminescence; inhibition, % at 12.5 µM; 350,000 tested, 0.69% active; AID 504558; in the data active = inhibition above about 41%; inconclusive = no clear call, values can overlap the other calls;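 note: 0% = neutral control wells and 100% = reference inhibitor control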
Starred values were filed as active, the others as inactive; u = inconclusive; x = no result given.

SMILES	TROY signal inh	TWEAK Fn14 block	LGR2 antag	EWS-Fli block	LMP1 NFkB inh
CO[C@H]1CN(C)C(=O)c2ccc(NS(=O)(=O)c3ccc(F)cc3)cc2OC[C@H](C)NC[C@H]1C	x	x	5.0	3.7	x
O=C(Nc1nc(-c2cccs2)c(C(=O)C(F)(F)F)s1)c1ccco1	13.8	-8.4	-7.5	0.2	4.6
COc1ccc2cc3c(N)nn(C(=O)c4ccc(F)cc4)c3nc2c1	38.3	55.4*	10.8	-28.9	37.8
S=C(NCc1ccccc1)Nc1cccc2cnccc12	41.6	76.8*	12.4	x	20.3
COC(=O)c1cc2ccccc2c(=O)s1	x	85.1*	x	x	-6.0
CC1CCC/C=C/C(=O)c2c(O)cc(O)cc2CC(=O)O1 (stereo not drawn)	42.8	94.1*	69.3*	45.2	-18.7
O=C1CC(N2CCCCCC2)C(=O)N1c1ccc2c(c1)OCO2 (stereo not drawn)	-6.9	-11.8	3.7	1.6	-13.5
Cc1ccc(C)c(C(=O)CN2C(=O)c3ccccc3S2(=O)=O)c1	27.0	60.1*	x	x	14.4
COc1ccc(CNC(=O)C(=O)NCCC2CCCCN2S(=O)(=O)c2ccccc2)cc1 (stereo not drawn)	15.1	-4.0	10.4	6.4	8.6
CCOC(=O)c1sc(NC(=O)c2ccccc2OC)nc1C	-5.0	36.2	12.0	86.0*	-12.1
O=c1/c(=C/c2ccc(O)c([N+](=O)[O-])c2)sc2nc3ccccc3n12	-8.9	42.9	2.1	-26.4	-11.7
CC(C)NC(=O)N(C)C[C@@H]1Oc2ncc(C#CC3CCCC3)cc2C(=O)N([C@H](C)CO)C[C@@H]1C	x	x	-13.7	-6.0	x
COc1ccc(NC(=O)N2C[C@@H]3[C@H](c4ccccc42)[C@@H](CO)N3C(=O)C2CCCC2)cc1	x	x	-3.1	3.2	x
O=C(c1ccco1)N1CCN(S(=O)(=O)/C=C/c2ccccc2)CC1	6.0	-10.0	-11.4	3.1	49.2*
OCC1OC(n2cnc3c(NCc4ccccc4O)ncnc32)C(O)C1O (stereo not drawn)	17.3	59.4*	18.2	-3.4	37.6
COc1ccc(N(C(=O)c2ccco2)C(C(=O)NC2CCCC2)c2ccc(C)cc2)c(OC)c1 (stereo not drawn)	26.9	25.4	0.0	12.1	-1.5
CN(c1ncnc(N)c1[N+](=O)[O-])C1CCCCC1	52.2*	81.3*	28.1	-26.6	38.4
O=C(Nc1ccc(Br)cc1F)c1ccc2c(c1)OCCO2	33.1	50.7*	2.9	1.7	0.4
O=C(COc1ccc(Br)cc1Cl)NC(=S)Nc1ccccn1	69.2*	63.8*	-19.9	x	-28.3
N=c1n(Cc2ccc(Cl)cc2)c2ccccc2n1CC(O)COc1ccccc1 (stereo not drawn)	5.8	4.0	83.3*	-15.2	-51.2
Cc1ccc(O)c(C2=Nc3ccccc3N=C(c3ccco3)C2)c1	-14.4	21.9	11.1	x	4.1
Cc1ccc(S(=O)(=O)c2cc3ccccc3oc2=Nc2ccc3c(c2)OCCO3)cc1	12.9	81.1*	-0.4	x	-1.7
O=C(CN1C(=O)c2ccccc2S1(=O)=O)c1ccc(O)c(O)c1	28.6	47.9	4.4	22.1	23.1
Nc1nc(N)nc(-c2ccccc2)n1	-7.2	26.7	-2.4	-10.2	6.5
C[C@@H]1CCCCO[C@H](CN(C)S(=O)(=O)c2cccs2)[C@H](C)CN([C@@H](C)CO)C(=O)c2cc(NS(=O)(=O)c3ccc(Cl)cc3)ccc2O1	x	x	7.9	-9.6	x
SMILES	TROY signal inh	TWEAK Fn14 block	LGR2 antag	EWS-Fli block	LMP1 NFkB inh
Cc1ccc(C(=O)Nc2cccc(C(F)(F)F)c2)cc1NC(=O)c1csc(-c2ccncc2)n1	9.6	31.8	x	x	16.8
Cc1noc(C)c1NC(=O)N1C[C@@H](O)COC[C@H]2O[C@H](CC(=O)NCC3CCCCC3)CC[C@@H]21	x	x	-5.6	-9.9	x
Cc1cc(C)n(-c2ccc(C(=O)Nc3ccc(S(=O)(=O)NCc4ccco4)cc3)cc2)n1	38.1	59.3*	x	x	13.0
CO[C@@H]1CN(C)C(=O)c2cc(NS(C)(=O)=O)ccc2OC[C@@H](C)N(C)C[C@H]1C	x	x	0.6	5.3	x
CN(C)C(=O)C[C@@H]1C[C@H]2c3cc(NC(=O)NC4CCCCC4)ccc3O[C@H]2[C@H](CO)O1	x	x	0.2	2.8	x
CCCS(=O)(=O)N1CCCC(C(=O)Oc2ccc(Cl)cc2)C1 (stereo not drawn)	-0.3	-12.5	11.2	15.2	6.2
Oc1ccc(C[C@H]2CN([C@@H](Cc3ccccc3)CN3CCC[C@@H]3CN3C(=S)NC[C@@H]3Cc3ccccc3)C(=S)N2CC2CCCCC2)cc1	9.7	8.5	9.4	7.6	x
CC(=O)NCc1ccc(OCCCN2CCC(C(O)(c3ccccc3)c3ccccc3)CC2)cc1	x	x	-3.8	-1.3	x
OCC1OC(n2ccc3c(NO)ncnc32)C(O)C1O (stereo not drawn)	45.6	81.6*	92.0*	49.0	79.8*
CC(C)c1[nH]nc2c1C(c1cccnc1)C(C#N)=C(N)O2 (stereo not drawn)	13.5	60.1*	x	x	10.2

Screens from PubChem BioAssay.
